From PubChem BioAssay
The other results are listed elsewhere or left out. Active and inactive are the calls of the source. Unless noted, how the calls were made is not given here.

Legend:
[1] = biological target: Regulator of G-protein signaling 16 (Homo sapiens) (UniProt O15492); assay: small molecules altering RGS protein interactions with GNAO1 – biochemical, multiplexed beads, flow cytometry, RGS4/7/8/16/19, primary screen (AID 1504); details: multiplexed bead flow cytometry, measured here: RGS16 interaction, at 10 µM;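 further: fluorescently labeled Galpha-o bound to GDP with aluminium fluoride binding biotinylated RGS beads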
[2] = biological target: Regulator of G-protein signaling 19 (Homo sapiens) (UniProt P49795); assay: as above; details: multiplexed bead flow cytometry, measured here: RGS19 interaction, at 10 µM
[3] = biological target: Regulator of G-protein signaling 4 (Homo sapiens) + Guanine nucleotide-binding protein G(o) subunit alpha (Homo sapiens) (UniProt P49798+P09471); assay: as above; details: multiplexed bead flow cytometry, at 10 µM
Sequence of Regulator of G-protein signaling 4 (Homo sapiens) + Guanine nucleotide-binding protein G(o) subunit alpha (Homo sapiens) (P09471 whole entry, looked up): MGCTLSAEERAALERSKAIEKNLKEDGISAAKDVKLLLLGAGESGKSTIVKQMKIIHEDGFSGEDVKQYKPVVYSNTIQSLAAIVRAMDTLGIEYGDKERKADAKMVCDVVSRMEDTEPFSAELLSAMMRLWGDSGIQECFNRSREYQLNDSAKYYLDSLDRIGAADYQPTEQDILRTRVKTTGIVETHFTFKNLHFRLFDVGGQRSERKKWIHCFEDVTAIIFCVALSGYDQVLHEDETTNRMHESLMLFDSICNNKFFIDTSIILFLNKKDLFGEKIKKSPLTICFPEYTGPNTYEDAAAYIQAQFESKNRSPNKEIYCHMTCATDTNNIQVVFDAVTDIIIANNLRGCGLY
Sequence of Regulator of G-protein signaling 4 (Homo sapiens) + Guanine nucleotide-binding protein G(o) subunit alpha (Homo sapiens) (P49798 whole entry, looked up): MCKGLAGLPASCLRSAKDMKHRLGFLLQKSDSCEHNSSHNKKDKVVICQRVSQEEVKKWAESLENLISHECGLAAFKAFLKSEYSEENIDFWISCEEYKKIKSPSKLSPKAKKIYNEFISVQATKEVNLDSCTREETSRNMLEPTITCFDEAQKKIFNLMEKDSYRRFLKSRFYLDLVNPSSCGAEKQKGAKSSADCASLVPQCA

[4] = biological target: Regulator of G-protein signaling 7 (Homo sapiens) (UniProt P49802); assay: as above; details: multiplexed bead flow cytometry, measured here: RGS7 interaction, at 10 µM
[5] = biological target: Regulator of G-protein signaling 8 (Homo sapiens) (UniProt P57771); assay: as above; details: multiplexed bead flow cytometry, measured here: RGS8 interaction, at 10 µM
[6] = interference with biotin-avidin bead interaction – biochemical, flow cytometry, bead-based, counter-screen for RGS protein interaction modulators (AID 1783;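 active means inhibition above 50%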;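 further: median green fluorescence of gated singlet beads compared with DMSO control wells; 0% = DMSO wells and 100% = complete loss of bead fluorescence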); details: streptavidin beads, fluorescein-biotin binding; at 10 µM, stronger effect = higher value
[7] = biological target: Guanine nucleotide-binding protein G(o) subunit alpha (Homo sapiens) (UniProt P09471); assay: retest of RGS8-Galphao interaction hits – biochemical, multiplexed bead flow cytometry, single concentration, confirmation (AID 1836; in the data active means binding response below about 72% or above about 130%; inactive means in between;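 further: Galphao activated as GDP AlF4 complex before binding bead RGS8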); details: bead-based flow cytometry RGS8-Galphao binding, fluorescence; at 10 µM; actives lie on both sides
Sequence of Guanine nucleotide-binding protein G(o) subunit alpha (Homo sapiens) (P09471 whole entry, looked up): as the sequence (P09471 whole entry, looked up) above

[8] = biological target: Guanine nucleotide-binding protein G(o) subunit alpha (Homo sapiens) (UniProt P09471); assay: retest of RGS7-Galphao interaction hits – biochemical, multiplexed bead flow cytometry, single concentration, confirmation (AID 1837; in the data active means response below about 75% or above about 130%; inactive means in between;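 further: fluorescent Galphao activated with GDP and aluminum fluoride binding bead-coupled RGS7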); details: bead-based flow cytometry RGS7-Galphao binding; at 10 µM; actives lie on both sides
[9] = biological target: Regulator of G-protein signaling 16 (Homo sapiens) + Guanine nucleotide-binding protein G(o) subunit alpha (Homo sapiens) (UniProt O15492+P09471); assay: RGS16 and Galphao interaction regulators – biochemical, single concentration, multiplexed bead flow cytometry, confirmation (AID 1838; in the data active means response below about 74% or above about 130%; inactive means in between;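 further: Galphao activated as the GDP aluminium fluoride complex binding bead-coupled RGS16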); details: bead-based flow cytometry, at 10 µM, actives lie on both sides
Sequence of Regulator of G-protein signaling 16 (Homo sapiens) + Guanine nucleotide-binding protein G(o) subunit alpha (Homo sapiens) (O15492 whole entry, looked up): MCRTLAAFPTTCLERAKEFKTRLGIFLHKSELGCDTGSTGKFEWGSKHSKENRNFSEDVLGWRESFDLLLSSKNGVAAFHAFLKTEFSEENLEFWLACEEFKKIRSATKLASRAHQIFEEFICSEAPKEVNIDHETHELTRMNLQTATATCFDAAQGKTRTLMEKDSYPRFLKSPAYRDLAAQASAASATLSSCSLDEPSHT
Sequence of Regulator of G-protein signaling 16 (Homo sapiens) + Guanine nucleotide-binding protein G(o) subunit alpha (Homo sapiens) (P09471 whole entry, looked up): as the sequence (P09471 whole entry, looked up) above

[10] = biological target: Guanine nucleotide-binding protein G(o) subunit alpha (Homo sapiens) (UniProt P09471); assay: RGS4 and Galphao interaction regulators – biochemical, single concentration, multiplexed bead flow cytometry, confirmation (AID 1840; in the data active means binding response below about 74% or above about 130%; inactive means in between); details: at 10 µM, actives lie on both sides
[11] = biological target: Guanine nucleotide-binding protein G(o) subunit alpha (Homo sapiens) + Regulator of G-protein signaling 19 (Homo sapiens) (UniProt P09471+P49795); assay: RGS19 interaction with Gαo, hit retest – biochemical, single point, multiplexed bead flow cytometry, confirmation (AID 1841; in the data active means response below about 50% or above about 160%; inactive means in between;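 further: 100% = no compound control and 0% = blank background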); details: bead-based flow cytometry RGS19-Galphao binding; at 10 µM; actives lie on both sides
Sequence of Guanine nucleotide-binding protein G(o) subunit alpha (Homo sapiens) + Regulator of G-protein signaling 19 (Homo sapiens) (P09471 whole entry, looked up): as above
Sequence of Guanine nucleotide-binding protein G(o) subunit alpha (Homo sapiens) + Regulator of G-protein signaling 19 (Homo sapiens) (P49795 whole entry, looked up): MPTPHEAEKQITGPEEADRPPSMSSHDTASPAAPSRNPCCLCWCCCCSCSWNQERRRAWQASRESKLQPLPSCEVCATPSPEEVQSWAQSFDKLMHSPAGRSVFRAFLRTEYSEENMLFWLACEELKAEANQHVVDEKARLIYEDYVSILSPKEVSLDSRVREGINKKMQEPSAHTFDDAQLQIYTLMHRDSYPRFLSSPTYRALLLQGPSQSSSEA

[12] = biological target: Ras-related C3 botulinum toxin substrate 1 (Homo sapiens) (UniProt P63000); assay: inhibition of wildtype Rac1 nucleotide loading – biochemical, multiplex bead flow cytometry, dose response (AID 1340;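 active means dose curve with midpoint inside tested range, moderate steepness, plateau gap beyond fit error, low compound glow and bead-link interference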); details: GST-Rac1 beads, Bodipy-FL-GTP binding; at 100 µM (top of the series) unless noted

SMILES | RGS16–Galpha-o binding response [1] | RGS19–Galpha-o binding response [2] | RGS4–Galpha-o binding response [3] | RGS7–Galpha-o binding response [4] | RGS8–Galpha-o binding response [5] | inhibition [6] | binding response (% of control) [7] | response (percent of control binding) [8] | response (% of control binding) [9] | binding response (% of control) [10] | response (percent of control binding) [11] | GTP binding signal, raw median fluorescence (lower = inhibition) (MCF (arbitrary fluorescence units)) [12]
Cc1ccc(OCC(O)CN2CCN(CC(O)COc3ccc(C)cc3Cl)CC2)c(Cl)c1 (centres undefined) | 367% | 114% | 139% (active) | 127% | 165% | – | – | – | – | – | – | –
O=C(Nc1cccc(-c2nc3ccccc3[nH]2)c1)c1ccc(C(=O)Nc2cccc(-c3nc4ccccc4[nH]3)c2)cc1 | 219% | 436% | 132% (active) | 495% | 112% | 1% (inactive) | 104% (inactive) | 126% [activator] (active) | 131% [activator] (active) | 108% (inactive) | 217% (active) | –
CC1(C)C=C2[C@H]3CC[C@@H]4[C@@]5(C)CCC(=O)C(C)(C)[C@@H]5CC[C@@]4(C)[C@]3(C)CC[C@@]2(C(=O)O)CC1 | 267% | -110% | 119% (active) | 114% | 134% | 0.1% (inactive) | 107% (inactive) | 81.6% (inactive) | 107% (inactive) | 94.2% (inactive) | 68.7% (inactive) | –
O=C(Nc1ccccc1)c1cc2ccccc2[nH]1 | 13.8% | -785% | 90.3% (active) | 89.9% | 67.8% | 0.6% (inactive) | 105% (inactive) | 103% (inactive) | 106% (inactive) | 106% (inactive) | 99.5% (inactive) | –
CN(C)S(=O)(=O)Oc1ccccc1C(=O)Nc1ccccc1Cl | 100% | 70.6% | 114% (active) | 223% | 97.6% | -0.2% (inactive) | 97.3% (inactive) | 101% (inactive) | 100% (inactive) | 98.9% (inactive) | 83.3% (inactive) | –
CN(CC(=O)NC1CCCCC1)S(=O)(=O)c1cccc2cccnc12 | 94.7% | 114% | 110% (active) | 241% | 89.3% | – | – | – | – | – | – | –
CCOC(=O)c1c(NC(=O)N/N=C/c2ccccc2OCC)sc(C(C)=O)c1C | – | – | – | – | – | – | – | – | – | – | – | 238
CN(C)CCN=c1cc(-c2ccccc2)oc2ccc(Cl)cc12 | 103% | 95.4% | 110% (active) | 155% | 102% | -3.8% (inactive) | 107% (inactive) | 111% (inactive) | 113% (inactive) | 107% (inactive) | 108% (inactive) | –
Cc1ccccc1CS(=O)(=O)CC1(O)CCN(C(=O)c2cccc(C(F)(F)F)c2)CC1 | 106% | 115% | 110% (active) | 157% | 100% | 2.5% (inactive) | 104% (inactive) | 105% (inactive) | 102% (inactive) | 105% (inactive) | 78.9% (inactive) | –
O=C(NC1CC1)c1ccc2c(c1)NC(=O)c1ccccc1S2 | 113% | 370% | 113% (active) | 191% | 98.7% | – | – | – | – | – | – | –
CCOc1ccc(NC(=O)CSc2nc3ccccc3c(=O)n2Cc2cccs2)cc1 | -1.24% | 116% | 84.3% (active) | 81.9% | 75.5% | 1.1% (inactive) | 101% (inactive) | 104% (inactive) | 104% (inactive) | 102% (inactive) | 102% (inactive) | –
CSc1ccc(CN2C(=O)NC3(CCCCCC3)C2=O)cc1 | 99.1% | 1890% | 106% (active) | 219% | 97.9% | -1.7% (inactive) | 96.3% (inactive) | 94.7% (inactive) | 96.5% (inactive) | 97.1% (inactive) | 108% (inactive) | –
